Screens: PubChem BioAssay, National Center for Advancing Translational Sciences (NCATS)
SMN2 splice enh – SMN2 splice variant enhancement | HEK293 SMN2-luciferase splicing reporter, luminescence, 30-36 h | Potency, µM (series often up to 46.1 µM), inactives show at the top dose activity change, positive = activation, most hits filed as activators | actives 2.8% (n = 210,000) | AID 1458; also: % of control where 0% means no effect; nearly all actives have a fitted effect of over 55% in size
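qHTS luciferase splicing reporter: luminescence rises when SMN2 exon 7 is included in transfected HEK293 cells. Compound exposure lasted 30-36 h at 37C, with 4.5 mM final sodium butyrate as control, followed by a ONE-Glo read.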
Luc counter – Kinase-Glo luciferase inhibition (counter-screen). AID 1379. Kinase-Glo luciferase, ATP luminescence, 8 min. Potency, µM (top dose mostly 38.3 µM), for inactives: at the top dose activity change, negative = inhibition, actives largely listed as inhibitors. actives 0.28% (n = 200,000). Q27757; also: % is scaled to controls: 0 for no effect and ±100 for the full control effect; nearly all actives have a fitted effect of over 60% in size
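Compound is pinned into ATP-containing buffer (10 uM ATP, imidazole pH 7.2, 7 mM MgCl2). Kinase-Glo luciferase reagent is then added. Light output is recorded following an 8-min room-temperature incubation.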
NPC1 promoter act – activators of NPC1 promoter; Huh7 NPC1 promoter luciferase reporter, 24 h; Potency, µM (top dose mostly 9.22 µM), for inactives: at the top dose activation, usual class: activators; actives 2.4% (n = 320,000); AID 485313; also: % of control where 0% means no effect; nearly all actives have a fitted effect of over 60% in size
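Cells: Huh7 expressing luciferase under the NPC1 promoter, 1500/well. Seeded 2 h, compound added, incubated 24 h at 37 °C. Luciferase reagent, 10 min ambient, then luminescence.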
Rab9 prom act – activates the Rab9 promoter; actives 2.8% (n = 320,000); Potency, µM (titrated, usually from 9.22 µM), inactives show at the top dose activation, negative = inhibition, usual class: activators; Huh7 Rab9 promoter-luciferase reporter, luminescence, 24 h; also: % of control where 0% means no effect; nearly all actives have a fitted effect of over 60% in size
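Luciferase signal after 10 min detection reagent at ambient indicates Rab9 promoter upregulation; stably transfected Huh7 cells were treated 24 h with compound in DMSO at 37 °C, 5% CO2.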
FLuc counter – firefly luciferase modulation, counter-screen for miR-21 project; Potency, µM (highest dose often 57.5 µM), without a hit: at the highest dose activity change, negative = inhibition, hits mostly inhibitors; actives 6.9% (n = 360,000); purified FLuc, Km substrates, luminescence inhibition; P08659;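 also: plate controls were vehicle for no effect and reference inhibitor for full effect; nearly all actives have a fitted effect of over 55% in size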
Target sequence (P08659 whole entry, looked up): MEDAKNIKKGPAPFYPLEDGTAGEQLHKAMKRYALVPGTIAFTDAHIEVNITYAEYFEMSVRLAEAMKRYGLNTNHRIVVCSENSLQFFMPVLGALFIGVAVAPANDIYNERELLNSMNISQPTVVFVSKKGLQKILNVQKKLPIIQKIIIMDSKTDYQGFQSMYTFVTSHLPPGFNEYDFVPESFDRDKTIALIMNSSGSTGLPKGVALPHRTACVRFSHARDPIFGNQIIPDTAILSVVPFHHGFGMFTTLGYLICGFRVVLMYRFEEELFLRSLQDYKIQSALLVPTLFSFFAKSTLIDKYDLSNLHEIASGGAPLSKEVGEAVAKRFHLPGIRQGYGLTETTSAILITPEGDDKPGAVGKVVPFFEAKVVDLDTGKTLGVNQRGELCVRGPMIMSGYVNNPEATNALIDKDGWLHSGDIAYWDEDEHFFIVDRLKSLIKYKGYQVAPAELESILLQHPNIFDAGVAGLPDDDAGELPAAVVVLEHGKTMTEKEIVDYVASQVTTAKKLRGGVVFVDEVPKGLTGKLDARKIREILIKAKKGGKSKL
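Purified P. pyralis luciferase, 10 nM final, with Km-level 10 uM D-luciferin and 10 uM ATP in 50 mM Tris acetate pH 7.5, 10 mM Mg acetate, 0.01% Tween-20, 0.05% BSA; 6-point qHTS titration about 60 µM downward; luminescence read.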
ELG1 genotox – induces genotoxicity in HEK293T cells with luciferase-tagged ELG1. HEK293T ELG1-luciferase reporter, luminescence, 16 h. Potency, µM (doses to about 46 µM), without a hit: at the highest dose activity change, positive = activation, actives largely listed as activators. actives 1.3% (n = 330,000); also: % of control where 0% means no effect; nearly all actives have a fitted effect of over 60% in size
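Genotoxic stress is detected as increased luminescence from luciferase-tagged ELG1 in HEK293T cells, measured with ONE-Glo after a 16 hr treatment at 37 °C.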
Active calls of the source: *; ? = inconclusive; nt = not tested or not shown; [ ] = dose if it differs, or a comment. The list is not random: actives were taken first. Their share in the collection is about 7.5%. Calls follow the shape of the dose curve; as a rule, active = well fitted curve in the direction sought with a large enough effect; inconclusive = small, poorly fitted or top-dose-only effect, or another doubt; inactive = no such curve, though single readings can be large; an effect the other way counts as inactive or inconclusive. Potency is read from the fitted curve at half-maximal effect.

SMILES	SMN2 splice enh	Luc counter	NPC1 promoter act	Rab9 prom act	FLuc counter	ELG1 genotox
CCc1nc(SCC(=O)c2cccs2)c2oc3ccccc3c2n1	-25%	-4%	0%	18%	11µM*	-4%
COc1ccc(-c2noc(-c3cccc(OC)c3OC)n2)cc1	13µM*	nt	nt	nt	2.4µM*	nt
Fc1ccc(-c2nnc(Cc3ccc(Cl)cc3)o2)cc1	nt	nt	?	26%	17µM*	?
CCN1/C(=C/C=C/C=C/c2sc3ccccc3[n+]2CC)Sc2ccccc21	-90%	?	-38%	-32%	15µM*	-8%
COC(=O)C1CN(C(=O)COc2ccc(Cl)cc2Cl)c2ccccc2O1 (stereo unspecified)	nt	nt	1%	1%	19µM*	3%
Clc1ccc(C#Cc2cccnc2)cc1	nt	nt	19%	24%	13µM*	13%
CC(=O)N1CCCC1c1nc2ccccc2n1Cc1c(F)cccc1Cl (stereo unspecified)	nt	nt	nt	nt	-11%	nt
CC(C)(C)OC(=O)N[C@H](/C=C/c1ccccc1)C(=O)OC(C)(C)C	nt	nt	1%	1%	-7%	-3%
O=C(CSc1nc2ccccc2o1)Nc1nc(-c2ccccc2)cs1	?	-3%	15%	2%	21µM*	?
CN(C)S(=O)(=O)N1CCC(N2CCN(Cc3ccc(F)cc3)C(=O)C2=O)CC1	nt	nt	nt	nt	0%	nt
c1cncc(-c2nnc(-c3ccco3)o2)c1	22%	-1%	-2%	-6%	0%	?
O=C1CCCCC1C(=O)c1cn(-c2ccc(Cl)c(Cl)c2)nn1 (stereo unspecified)	14µM*	-2%	11%	24%	0.85µM*	?
Clc1ccc(C2=NNC(=NCC3CCCO3)SC2)cc1 (stereo unspecified)	11µM*	5%	3.2µM*	?	12µM*	20%
Cc1c(C(=O)NCc2cccc(Cl)c2)sc2ncnc(N(C)C3CCCCC3)c12	nt	nt	nt	nt	4%	nt
CSc1nncn1/N=C/c1ccc([N+](=O)[O-])cc1	8%	1%	-6%	-4%	-3%	0%
O=C(Nc1nccs1)c1ccc2nccnc2c1	-3%	-4%	?	?	?	8%
COCCNC(=O)C(OC(=O)c1ccco1)c1ccccc1F (stereo unspecified)	nt	nt	2%	3%	4%	-5%
CC1CCC(=C(C#N)C(=O)Nc2cccc(Cl)c2)CC1 (stereo unspecified)	-11%	-5%	-1%	-6%	24µM*	-1%
CCc1cc(C)cc(OCCNC(=O)c2cncc(Br)c2)c1	-16%	-1%	-1%	-2%	3%	-1%
Cc1cccc(Oc2ccc(Cl)cc2N)c1	17%	-2%	14%	23%	17µM*	2%
COc1cccc(NC(=O)CSc2nc3ccccc3nc2N2CCOCC2)c1	4µM*	nt	-4%	7%	-15%	-5%
COC(=O)c1c(NC(=O)Cc2coc3cc(C)ccc23)sc2c1CCCC2	7%	nt	nt	nt	-15%	nt
O=C(CSc1nc2c([nH]c3ccccc32)c(=O)n1-c1ccccc1)N1CCc2ccccc21	nt	nt	nt	nt	-3%	nt
CCOc1ccc(N2CC(c3nc4ccccc4n3Cc3cccc(Cl)c3)CC2=O)cc1 (stereo unspecified)	6%	nt	nt	nt	-11%	nt
Cc1ccc(Cn2c(CNS(=O)(=O)c3ccc(Cl)s3)nc3cccnc32)cc1	nt	nt	nt	nt	-13%	nt
SMILES	SMN2 splice enh	Luc counter	NPC1 promoter act	Rab9 prom act	FLuc counter	ELG1 genotox
CCOc1ccc2nc(NC(=O)COC)sc2c1	11µM*	-4%	2µM*	1.3µM*	5.4µM*	2µM*
O=C(NNC(=O)c1ccccc1Cl)c1ccncc1	-2%	-1%	-2%	-7%	-9%	0%
O=C(OCc1ccco1)c1ccc2c(c1)N(Cc1cccc(F)c1)C(=O)c1ccccc1S2	nt	nt	nt	nt	0%	nt
COc1ccccc1N1CCN(CCCN=C2CC(=O)N(C)C(=O)N2C)CC1	nt	nt	nt	nt	nt	1%
CCCNC(=O)OCCC12CC3CC(CC(C3)C1)C2	7%	-2%	16%	17%	12µM*	?
O=[N+]([O-])c1ccc(N/N=C/c2ccc(OCc3cccc4ccccc34)cc2)nc1	-20%	0%	21%	-2%	2%	21µM*
COc1ccc(S(=O)(=O)Nc2cc(-c3cn4ccc(C)cc4n3)ccc2C)cc1OC	19%	nt	nt	nt	15µM*	nt
CCOC(=O)c1cc(C(=O)Nc2ccc(C)c(F)c2)nn1C	42%	-4%	4µM*	2.8µM*	7.6µM*	?
Cc1ccc(NC(=O)/C(Cl)=C/c2ccccc2)cc1C	?	-3%	1.8µM*	2.5µM*	0.76µM*	?
COc1ccccc1NC(=O)C1=C(C)Nc2nc(SCc3ccccc3)nn2C1c1cccc(O)c1 (stereo unspecified)	21%	nt	nt	nt	-16%	nt
CCc1ccc(C(=O)COC(=O)c2ccc(-c3nnc(-c4ccccc4)o3)cc2)cc1	7.9µM*	-2%	0.89µM*	0.56µM*	-4%	?
Cc1c(Cl)cccc1-n1ncc(C(=O)NC2CCCC2)c1C1CCN(C(=O)OC(C)(C)C)CC1	nt	nt	nt	nt	-1%	nt
Cc1cc2nc(C)c(=O)n(C)c2cc1C	?	-1%	-2%	-3%	1%	3%
CCC/C=N/Nc1nc2ccccc2s1	?	-6%	3.5µM*	2.8µM*	3.4µM*	?
Cc1ccc(C(C)C)c(OCC(=O)Nc2cc(-c3nc4ccccc4[nH]3)ccc2C)c1	-64%	nt	nt	nt	-9%	nt
Cc1ccc(-c2n[nH]c3c2C(c2cccc(O)c2)N(c2ccc(C(=O)O)cc2)C3=O)cc1 (stereo unspecified)	4%	nt	-2%	-2%	8.5µM*	1%
COc1c(OC(C)=O)ccc(/C=C/c2ccc3cccc(OCc4ccccc4)c3n2)c1[N+](=O)[O-]	-95%[1.84 µM]	-1%	?	?	1.5µM*	-4%
COC(=O)c1ccccc1NC(=O)CN(c1c(C)cccc1C)S(C)(=O)=O	nt	nt	25%	6%	-1%	-2%
O=c1c(/C=N/N2CCOCC2)c(C(F)(F)F)[nH]n1-c1ccccc1	12%	1%	-2%	-4%	-18%	0%
Cc1ccc(Cn2c(=O)c3cccnc3n(Cc3ccc(F)cc3)c2=O)cc1	-5%	nt	nt	nt	-4%	nt
O=C(c1ccc(N2CCOCC2)cc1[N+](=O)[O-])N1CCOCC1	nt	nt	-12%	0%	-1%	1%
COc1ccc(CC(=O)Nc2cccc(C(=O)O)c2C)cc1	16µM*	-6%	26%	17%	?	13%
CC(C)(C)C(=O)Nc1ccc(C(=O)COC(=O)c2ccccn2)cc1	nt	nt	nt	nt	nt	3%
